# Reference: PubChem BioAssay (NCATS)
# Results filed as inconclusive are left out. Entries that show only a call come without a potency. Activity calls are given as the source filed them. Unless noted, calls come from the whole dose curve; as a rule, active = well fitted curve in the direction sought with a large enough effect; inconclusive = small, poorly fitted or top-dose-only effect, or another doubt; inactive = no such curve, though single readings can be large; an effect the other way counts as inactive or inconclusive.
# Experiments:
# [1] = Primary qHTS for inhibitors of nuclear receptor binding SET domain protein 2 (NSD2) in an RCH-ACV wild type WT cells (2C) (AID 1645877); note: nearly all actives have a fitted effect of over 70% in size
# [2] = molecular target: Glutathione peroxidase 1 (Homo sapiens) (UniProt P07203); experiment: Primary qHTS Assay for Inhibitors of Recombinant Selenoprotein Glutathione Peroxidase 1 (GPX1) (AID 1845191); note: nearly all actives have a fitted effect of over 65% in size
# Outline: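 GPX1 10 nM, GR 100 nM, GSH 1 mM, NADPH 0.5 mM, CHP 0.5 mM (final). 30-min cpd preincubation, RT. Ex340/Em450 read t=0, t=15 min.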
# [3] = system: Nanoluciferase (engineered Oplophorus gracilirostris luciferase); experiment: Primary Nanoluciferase (NLuc) qHTS assay for identification of artifact compounds. (AID 1845222);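 note: NLuc secreted into diluted conditioned medium of S16 cells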
# Outline: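 Using secreted nanoluciferase in S16 culture medium (0.22 um filtered, 1:55 dilution), compounds were preincubated 15 min at RT. Signal was generated with Nano-Glo reagent (1:100) over 5 min.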
# [4] = Primary fluorescence-based thiol-reactive (MSTI) qHTS assay for identification of artifact compounds. (AID 1845221);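 note: thiol-reactive compounds lower the probe fluorescence signal; nearly all actives have a fitted effect of over 65% in size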
# Outline: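 Curve-fitted percent inhibition (4-parameter Hill) derived from fluorescence, Ex 525/Em 598 nm, scaled with Acetyl-MSTI and MSTI; 1 h incubation at room temperature.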
# [5] = Primary redox qHTS assay for identification of artifact compounds. (AID 1845223)
# Outline: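 Redox-cycling detection via DTT (250 uM final) oxidation coupled to Amplex Red (25 uM)/HRP (250 mU/mL) in HBSS. 15 min preincubation plus 30 min after DTT, room temperature. Ex/Em 525/598 nm; 4-parameter Hill fit against DMSO and 10 uM DA3003.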
# [6] = molecular target: Catechol O-methyltransferase (Homo sapiens) (UniProt P21964); experiment: Confirmatory Screen for Target Class Profiling of Small Molecule Inhibitors of Methyltransferases (AID 1745852; calls by dose curve; note: potency is the fitted concentration of half-maximal effect); settings: MTase-Glo luminescence, SAH detection, recombinant enzyme; measured here: COMT max response; stronger effect = lower value
# [7] = molecular target: Guanidinoacetate N-methyltransferase (Homo sapiens) (UniProt Q14353); experiment: as above; settings: MTase-Glo luminescence, SAH detection, recombinant enzyme; activity change, negative = inhibition: at 57.3 µM (top of the series) unless noted
# [8] = molecular target: Nicotinamide N-methyltransferase (Homo sapiens) (UniProt P40261); experiment: as above; settings: MTase-Glo luminescence, SAH detection, recombinant enzyme; measured here: NNMT max response; stronger effect = lower value
# [9] = molecular target: Phenylethanolamine N-methyltransferase (Homo sapiens) (UniProt P11086); experiment: as above; settings: MTase-Glo luminescence, SAH detection, recombinant enzyme; measured here: PNMT max response; stronger effect = lower value
# [10] = molecular target: Phospholipid hydroperoxide glutathione peroxidase GPX4 (Homo sapiens) (UniProt P36969); experiment: Primary qHTS Assay for Inhibitors of Recombinant Selenoprotein Glutathione Peroxidase 4 (GPX4) (AID 1845192); note: nearly all actives have a fitted effect of over 65% in size; note: potency is the fitted concentration of half-maximal effect
# Outline: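 qHTS, GR-coupled: GPX4 200 nM + cpd 30 min RT → GSH 1 mM, NADPH 0.5 mM, GR 100 nM → CHP 0.5 mM start; fluor 340/450 at t0 and t15 min; no-enzyme wells as control.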
# [11] = molecular target: Luciferin 4-monooxygenase (Photinus pyralis) (UniProt P08659); experiment: Primary firefly luciferase (FLuc) qHTS assay for identification of artifact compounds. (AID 1845220); note: nearly all actives have a fitted effect of over 60% in size
# Outline: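 In this counter-screen for luciferase artifacts, test compounds met substrate (10 uM each luciferin and ATP) before 10 nM enzyme started the reaction. Light output was measured 5 min later.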
# [12] = molecular target: Metallo-beta-lactamase type 2 (Klebsiella pneumoniae) (UniProt C7C422); experiment: qHTS to identify inhibitors of the New Delhi Metallo-beta-lactamase (NDM): assay validation screen against the NCATS LOPAC Collection (AID 1794843)
# Outline: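 Absorbance at 485 nm from nitrocefin turnover (50 uM solution added), read at plateau, gives the read-out. Compounds in DMSO were incubated first with 2 nM final NDM-1 in pH 7.0 HEPES buffer containing 1 uM ZnSO4 and 0.01% Tween20.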
# Chain of Glutathione peroxidase 1 (Homo sapiens) (P07203 whole entry, looked up): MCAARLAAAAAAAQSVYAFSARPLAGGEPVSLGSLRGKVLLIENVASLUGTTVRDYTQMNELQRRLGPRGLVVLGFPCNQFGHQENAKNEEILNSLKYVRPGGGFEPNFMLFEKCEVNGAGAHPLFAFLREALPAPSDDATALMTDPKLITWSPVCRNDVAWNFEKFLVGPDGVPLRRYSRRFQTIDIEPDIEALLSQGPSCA
# Chain of Phospholipid hydroperoxide glutathione peroxidase GPX4 (Homo sapiens) (P36969 whole entry, looked up): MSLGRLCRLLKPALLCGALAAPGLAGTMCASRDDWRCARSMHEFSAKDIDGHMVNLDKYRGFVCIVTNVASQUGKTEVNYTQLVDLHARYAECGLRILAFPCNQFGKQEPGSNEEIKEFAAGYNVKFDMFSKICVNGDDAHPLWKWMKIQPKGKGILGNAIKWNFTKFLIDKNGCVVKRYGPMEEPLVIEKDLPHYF
# Chain of Catechol O-methyltransferase (Homo sapiens) (P21964 whole entry, looked up): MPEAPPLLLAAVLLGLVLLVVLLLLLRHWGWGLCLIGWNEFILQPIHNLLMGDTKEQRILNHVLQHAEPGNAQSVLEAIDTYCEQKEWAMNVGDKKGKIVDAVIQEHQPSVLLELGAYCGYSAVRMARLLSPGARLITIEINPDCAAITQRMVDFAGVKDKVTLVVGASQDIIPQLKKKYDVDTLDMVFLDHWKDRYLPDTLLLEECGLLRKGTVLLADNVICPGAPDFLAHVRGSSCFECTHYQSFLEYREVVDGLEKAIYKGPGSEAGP
# Chain of Nicotinamide N-methyltransferase (Homo sapiens) (P40261 whole entry, looked up): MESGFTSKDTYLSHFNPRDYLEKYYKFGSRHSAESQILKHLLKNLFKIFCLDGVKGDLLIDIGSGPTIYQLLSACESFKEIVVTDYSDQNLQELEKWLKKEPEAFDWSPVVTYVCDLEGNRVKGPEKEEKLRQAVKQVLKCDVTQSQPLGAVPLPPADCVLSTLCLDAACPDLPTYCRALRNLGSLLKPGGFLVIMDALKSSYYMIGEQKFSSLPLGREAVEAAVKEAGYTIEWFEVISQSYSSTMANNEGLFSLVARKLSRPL
# Chain of Phenylethanolamine N-methyltransferase (Homo sapiens) (P11086 whole entry, looked up): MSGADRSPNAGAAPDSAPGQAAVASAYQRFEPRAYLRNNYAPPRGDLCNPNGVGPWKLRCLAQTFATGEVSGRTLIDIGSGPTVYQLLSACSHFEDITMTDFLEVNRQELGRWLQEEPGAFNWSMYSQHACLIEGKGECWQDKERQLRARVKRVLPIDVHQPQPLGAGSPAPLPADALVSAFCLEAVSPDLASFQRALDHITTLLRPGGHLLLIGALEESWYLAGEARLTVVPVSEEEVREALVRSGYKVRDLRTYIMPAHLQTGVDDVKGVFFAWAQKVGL
# Chain of Metallo-beta-lactamase type 2 (Klebsiella pneumoniae) (C7C422 whole entry, looked up): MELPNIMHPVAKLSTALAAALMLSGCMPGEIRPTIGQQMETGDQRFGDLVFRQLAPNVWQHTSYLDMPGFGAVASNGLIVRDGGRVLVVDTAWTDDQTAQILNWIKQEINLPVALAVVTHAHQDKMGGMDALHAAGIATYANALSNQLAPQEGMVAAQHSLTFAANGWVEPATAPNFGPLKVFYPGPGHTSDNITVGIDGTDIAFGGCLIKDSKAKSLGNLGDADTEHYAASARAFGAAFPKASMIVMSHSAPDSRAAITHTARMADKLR
smiles,measurement,setting,value
Cc1ccc(CN2CCNCC2)cc1NC(=O)CNc1ccc(F)c(F)c1,Potency,[1],inactive
same,Potency,[2],inactive
same,Potency,[3],inactive
Clc1cccc(-c2nnnn2Cc2cccnc2)c1Cl,Potency,[1],inactive
same,Potency,[2],inactive
same,Potency,[4],inactive
same,Potency,[3],inactive
same,Potency,[5],inactive
Cn1cncc1[C@@](N)(c1ccc(Cl)cc1)c1ccc2c(c1)c(-c1cccc(Cl)c1)cc(=O)n2C,Potency,[2],inactive
Cc1c(C)n(Cc2ccc(-c3ccccc3C(=O)O)cc2)c2ccc(C(=O)N[C@@H](C)c3ccc([N+](=O)[O-])cc3)cc12,activity,[6],-7.34%
same,"activity change, negative = inhibition",[7],-10.2%
same,activity,[8],-14.9%
same,activity,[9],-11.9%
same,Potency,[2],inactive
same,Potency,[10],9.04 µM (active)
same,Potency,[11],inactive
same,Potency,[4],inactive
same,Potency,[3],inactive
same,Potency,[5],inactive
CC1COC2(CCN(c3nc(=O)c4cc(C(F)(F)F)cc([N+](=O)[O-])c4s3)CC2)O1 (centres undefined),Potency,[1],inactive
same,Potency,[2],inactive
same,Potency,[3],inactive
same,Potency,[5],inactive
CN[C@H]1CCc2cc(OC)c(OC)c(OC)c2-c2ccc(OC)c(=O)cc21,Potency,[2],inactive
same,Potency,[10],inactive
O=c1c2ccccc2nc2n1CCc1c-2[nH]c2ccccc12,outcome,[12],inactive
same,Potency,[2],inactive
same,Potency,[4],inactive
same,Potency,[3],inactive
same,Potency,[5],inactive
COC(=O)C1=C(C)NC(C)=C(C(=O)OCCN2CCN(C(c3ccccc3)c3ccccc3)CC2)C1c1cccc([N+](=O)[O-])c1 (centres undefined),Potency,[2],inactive
same,Potency,[10],inactive
CC(C)c1ccccc1Cc1cc(C(=O)Nc2ccc(S(=O)(=O)c3ccccc3C(C)(C)C)cc2)c(O)c(O)c1O,Potency,[2],inactive
Cc1ccc(C(N)=O)cc1Nc1nccc(-c2cn(C(C)C)c3cnccc23)n1,activity,[6],-56.6%
same,Potency,[7],27.1 µM (active)
same,activity,[8],-53.8%
same,activity,[9],-56%
same,Potency,[2],inactive
same,Potency,[10],inactive
same,Potency,[11],inactive
same,Potency,[4],inactive
same,Potency,[3],inactive
same,Potency,[5],inactive
CN(c1ncccc1CNc1nc(Nc2ccc3c(c2)CC(=O)N3)ncc1C(F)(F)F)S(C)(=O)=O,Potency,[2],inactive
CC(=O)OCCN1C(=O)c2c(C)nc3ccc(S(=O)(=O)N4CCOCC4)cc3c2C1=O,Potency,[2],inactive
same,Potency,[10],inactive
CN(C)CCCN=c1c2ccccc2n(C)c2[nH]c(=O)n(C)c(=O)c12,Potency,[2],inactive
same,Potency,[10],inactive
C#Cc1cccc(Nc2ncnc3cc(OC)c(OCCCCCCC(=O)NO)cc23)c1,Potency,[2],inactive
same,Potency,[4],inactive
same,Potency,[3],inactive
same,Potency,[5],inactive
CCOc1ccccc1OCCNC(C)Cc1ccc(OC)c(S(N)(=O)=O)c1 (centres undefined),Potency,[10],inactive
same,Potency,[4],inactive
same,Potency,[3],inactive
COC(=O)Nc1ccc(-c2nc(N3CCOCC3)c3cnn(C4CCN(Cc5cccnc5)CC4)c3n2)cc1,Potency,[2],inactive
same,Potency,[11],inactive
same,Potency,[4],inactive
same,Potency,[3],inactive
same,Potency,[5],inactive
COc1cccc(Nc2c(C(N)=O)cnc3c(C)cc(S(=O)(=O)c4cccc(C(=O)N(C)C)c4)cc23)c1,Potency,[2],inactive
same,Potency,[4],inactive
same,Potency,[3],inactive
same,Potency,[5],inactive
CS(=O)(=O)c1ccc(-c2cnc(N)c(C(=O)Nc3ccccc3)n2)cc1,Potency,[2],inactive
same,Potency,[10],inactive
same,Potency,[11],inactive
same,Potency,[4],inactive
same,Potency,[3],inactive
Nc1nc(Nc2ccc(S(N)(=O)=O)cc2)nn1C(=O)c1c(F)cccc1F,Potency,[2],inactive
same,Potency,[10],inactive
same,Potency,[11],inactive
same,Potency,[4],inactive
same,Potency,[3],inactive
same,Potency,[5],inactive
CC(C)c1noc(N2CCC(COc3ccc(-c4ccc(S(C)(=O)=O)cc4)nc3)CC2)n1,Potency,[2],inactive
same,Potency,[10],inactive
same,Potency,[4],inactive
same,Potency,[3],inactive
same,Potency,[5],inactive
CCNC(=O)Nc1ccc2ncc(Nc3ccc(C)cc3)nc2n1,Potency,[2],inactive
same,Potency,[10],inactive
same,Potency,[4],inactive
same,Potency,[3],inactive
same,Potency,[5],inactive
Clc1cccc(-n2nnnc2NCc2ccccc2Oc2ccccn2)c1Cl,Potency,[10],inactive
same,Potency,[11],inactive
same,Potency,[4],inactive
same,Potency,[3],inactive
same,Potency,[5],inactive
O=C(O)Cn1nnc(-c2cc(N3CCC(Oc4cc(F)ccc4Br)CC3)no2)n1,Potency,[2],inactive
same,Potency,[11],inactive
same,Potency,[4],inactive
same,Potency,[3],inactive
same,Potency,[5],inactive
Fc1cc(-c2cccc3ncc(-c4cnn(C5CCNCC5)c4)nc23)cc(F)c1CN1CCOCC1,Potency,[2],inactive
same,Potency,[10],inactive
same,Potency,[11],inactive
same,Potency,[4],inactive
same,Potency,[3],inactive
CC(C)(O)c1cc2nc(-c3cnc(N)nc3)nc(N3CCOCC3)c2s1,Potency,[2],inactive
same,Potency,[10],inactive
same,Potency,[11],inactive
same,Potency,[4],inactive
same,Potency,[3],inactive
COc1cc2c(Oc3ccc4[nH]c(C)cc4c3F)ncnc2cc1OCCCN1CCCC1,Potency,[2],inactive
same,Potency,[10],inactive
same,Potency,[11],inactive
same,Potency,[3],inactive
